Assay results from PubChem BioAssay AID492950 (Southern Research Specialized Biocontainment Screening …, 2010).
Measured potencies and affinities stand elsewhere. Calls of active or inactive are those of the source. The rule behind the calls is not given here.

Test: viability loss in mammalian cells – cytotoxicity control, dose response (AID 492950)
Details: mammalian cell viability, cytotoxicity counter-screen; series mostly up to 40 µM

Compound | outcome
Cc1cc(-c2[nH]nc3c2C(c2ccc(Cl)cc2)C(C#N)=C(N)O3)c(C)s1 (stereo not given) | inactive
CC(=O)N(C1CC(C)C(C#N)(C#N)C1(C#N)C#N)N(C)C (stereo not given) | inactive
COc1ccc(/C=C2/C(=O)N(c3ccccc3)N=C2C)cc1OC | inactive
CC1=NNC(=O)C1Cc1c(Cl)cccc1Cl (stereo not given) | inactive
COC(=O)C(C#N)C(c1cccnc1)c1c(C)[nH][nH]c1=O (stereo not given) | inactive
Cc1ccsc1/C=N/NC(=O)Cc1cc(=O)[nH][nH]1 | inactive
CCOc1ccc(-c2[nH]nc3c2C(c2ccc(O)cc2)C(C#N)=C(N)O3)cc1 (stereo not given) | inactive
CCC(C)[C@@H](NC(=O)OC(C)(C)C)c1nnc(S(=O)(=O)Cc2cccc(C)c2)o1 (stereo not given in full) | inactive
O=C(Cc1ccccc1)c1c[nH]c(C(=O)C(Cl)(Cl)Cl)c1 | inactive
C/C(=N\NC(=O)Cc1cc(=O)[nH][nH]1)c1cccc([N+](=O)[O-])c1 | inactive
CCCCCCOC(=O)c1ccc(OC(=O)c2cccnc2)cc1 | inactive
O=C(Cc1cc(=O)[nH][nH]1)N/N=C/C=C/c1ccccc1 | inactive
CCOC(=O)C/C(C)=N/NC(=O)COc1ccccc1C | inactive
Cc1ccc(-c2cc(=O)[nH][nH]2)c(C)c1 | inactive
N#CC1=C(N)Oc2n[nH]c(-c3cccs3)c2C1c1ccccc1C(=O)O (stereo not given) | inactive
CCCc1c(-c2ccc(O)cc2)nn(-c2ccc(O)cc2)c1-c1ccc(O)cc1 | inactive
COc1ccc(-c2[nH]nc3c2C(c2ccoc2)C(C#N)=C(N)O3)cc1 (stereo not given) | inactive
COc1ccc(/C=C2/C(=O)N(c3ccccc3)N=C2C)c(OC)c1 | inactive
Cc1ccccc1-c1nc(CN(C)C(C)c2ccon2)c(C)o1 (stereo not given) | inactive
Cn1c(O)c(C2=NN(C(=O)CCl)C(c3ccccc3)C2)c(=O)n(C)c1=O (stereo not given) | inactive
Cc1ccc(C2C(C#N)=C(N)Oc3n[nH]c(-c4cccs4)c32)cc1 (stereo not given) | inactive
O=C1CC(CSc2ccc(Cl)cc2)=NN1 | inactive
CC(=O)N1CCC2(CC1)C(C#N)=C(N)Oc1n[nH]c(CSc3ccc(C)cc3)c12 | inactive
Cc1ccc(SCc2[nH]nc3c2C2(CCSCC2)C(C#N)=C(N)O3)cc1 | inactive
O=C(CSCc1cc(=O)[nH][nH]1)Nc1ccc(F)cc1 | inactive
CCOc1cc(C2C(C#N)=C(N)Oc3n[nH]c(-c4ccccc4)c32)ccc1O (stereo not given) | inactive
Cc1nc2ccccc2c2c1C(=O)N(C)C2=O | inactive
O=C(Cc1cc(=O)[nH][nH]1)N/N=C/c1ccccc1Cl | inactive
O=c1cc(-c2ccc(Cl)c(Cl)c2)[nH][nH]1 | inactive
Cc1cc(-c2[nH]nc3c2C(c2ccsc2)C(C#N)=C(N)O3)c(C)s1 (stereo not given) | inactive
